Bioassay records: PubChem, National Center for Advancing Translational Sciences (NCATS)
MARV entry inh: Marburg virus entry inhibition. Marburg virus pseudotyped entry inhibition, cell reporter. Potency, µM (series often up to 37.8 µM), for inactives: top-dose activity change, negative = inhibition, actives largely listed as inhibitors. 1.8% of 300,000 active; calls by dose curve; tested in HEK293 cells; note: potency is the fitted concentration of half-maximal effect
FMDV inh: antivirals against foot and mouth disease virus; AID 1159524; Potency, µM (titrated, usually from 57.9 µM), for inactives: top-dose activity change, negative = inhibition, actives largely listed as inhibitors; 1.2% of 410,000 active; FMDV antiviral cell-based qHTS; calls by dose curve; tested in HEK293T cells; note: read-out not given here; potency is the fitted concentration of half-maximal effect; nearly all actives have a fitted effect of over 45% in size
HCV inh: HCV inhibition | Huh7.5.1 HCVcc-Cre infection, luciferase reporter, 44 h | Potency, µM (series often up to 41.8 µM), inactives show at the top dose activity change, negative = inhibition, most hits filed as inhibitors | 3.4% of 340,000 active | AID 651820; active = well fitted inhibition curve with a large enough effect; inconclusive = small, poorly fitted or top-dose-only effect, or another doubt; inactive = no such curve, though single readings can be large or run the other way; note: potency is the fitted concentration of half-maximal effect
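A cell-based infection assay in which seeded cells (1,000 per well) receive test compound after 4 h, are inoculated with HCVcc-Cre at approximately 0.5 moi, and are incubated 44 h before luminescence detection.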
HCMV inh: inhibitors of human cytomegalovirus; HFF cells, HCMV-luciferase reporter, 72 h; active compounds read low; activity change, negative = inhibition, % at 57.5 µM; 4.5% of 410,000 active; AID 1259415; in the data active = activity change below about -60%; inconclusive = no clear call, values can overlap the other calls; inactive = above about -39%
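After 16 h attachment at 37C, HFF cells received test compound and HCMV-luciferase (1 PFU/cell); reporter luminescence read 72 h later, data normalized against buffer-only and known inhibitor Salinomycin.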
Lassa entry inh: Lassa virus entry inhibition. Lassa virus pseudotype entry inhibition, cell reporter. Potency, µM (highest dose often 37.9 µM), without a hit: at the top dose activity change, negative = inhibition, actives largely listed as inhibitors. 1.2% of 300,000 active. AID 540256; calls by dose curve; tested in HEK293 cells; note: potency is the fitted concentration of half-maximal effect; nearly all actives have a fitted effect of over 50% in size
Numbers without * were called inactive; ? = inconclusive; · = no result shown; ! = a repeat was not active; [ ] = dose if it differs, or a comment. Only some compounds are listed: those with a hit (about 7.9% of all), similar ones and a draw of the others. % is set by controls: 0 for no effect and ±100 for the full control effect.

SMILES	MARV entry inh	FMDV inh	HCV inh	HCMV inh	Lassa entry inh
O=C(c1ccco1)N1CCC(c2nc3c(nnn3Cc3ccccc3Cl)c(=O)[nH]2)CC1	7.1%[46.1 µM]	39.7%	7.0%	-12.4	?
CC(C)CC(=O)Nc1nc2c(s1)CC(C(C)(C)C)CC2 (stereo not drawn)	?	36.9%	·	30.4	7.0%[46.1 µM]
COC(=O)N/N=C/c1ccc([N+](=O)[O-])s1	?	-10.9%	?	-28.5	?
Cc1cccc(CSc2nnc(N)n2-c2ccccc2)c1	-0.7%	-8.3%	0.6%	-26.8	13.1%
CN(c1ccc(-c2csc(NC(=O)C3CC(=O)N(Cc4ccco4)C3)n2)cc1)S(C)(=O)=O (stereo not drawn)	·	22.4µM*	?	24.2	·
COc1ccc(N=C2NC(=O)C(CC(=O)NCCc3ccc(OC)c(OC)c3)S2)cc1 (stereo not drawn)	15.1%[46.1 µM]	-5.4%	-17.0%	-20.8	?
C#C[C@]1(O)CC[C@H]2[C@@H]3CCC4=Cc5nc6nc7ccccc7n6cc5C[C@]4(C)[C@H]3CC[C@@]21C	·	14.1µM*	?	-29.6	·
COc1cccc(-c2nnc(Nc3nc4c(F)cccc4s3)o2)c1	?	·	3.2%	135.8	-28.4%
CC(=O)NC(CC(=O)Nc1nc(-c2ccc(N(C)S(C)(=O)=O)cc2)cs1)c1ccccc1 (stereo not drawn)	?	-24.4%	11.2µM*	0.3	?
CCCc1nc(SCC(=O)c2ccc(OC)cc2)c2ccccc2n1	?	?	12.6µM*	-83.0*	-19.5%[46.1 µM]
C=CCN(c1ccccc1)S(=O)(=O)c1cccc(C(=O)Nc2ccncc2)c1	?	22.4µM*	?	-75.1*	?
CCn1c(=O)cc(OCC(=O)N2CCN(c3cccc(C)c3C)CC2)c2ccccc21	23.6%[46.1 µM]	20µM*	·	13.0	?
CC(C)=CCC/C(C)=C/CO/N=C1\C[C@@H](O)[C@@H](O)[C@@H]2[C@@H]3C(=O)N(C[C@@H]4CCCO4)C(=O)[C@@H]3CC[C@@H]12	21.6%[14.2 µM]	·	·	·	·
CN(C)c1ccc(C(=O)C=Cc2ccc([N+](=O)[O-])cc2)cc1	·	-5.3%	·	-19.4	·
COc1ccc(/C=N\n2nnc3ccccc32)cc1	2µM*	-84.8%	?	-3.4	1.41µM*
Cc1nc2ccccc2c(=O)n1/N=C/c1ccc(C(C)C)cc1	·	-4.3%	25.1µM*	-18.1	·
O=C(NC(=S)Nc1ccccc1Br)c1ccco1	1.6%[46.1 µM]	23.9%	-21.2%	29.8	-26.5%
c1ccc2c(CCNc3ncnc4nc[nH]c34)cccc2c1	?	31.6µM*	11.2µM*	-35.3	0.7%
COc1cc(/C=C/C=C2/CC/C(=C/C=C/c3ccc(O)c(OC)c3)C2=O)ccc1O	?	?	?	-99.2*	?
COc1ccc(C2(O)CC3CCC(C2)N3c2cc(C)nc(-c3ccccc3)n2)cc1 (stereo not drawn)	11.6µM*	?	?	-29.8	2.4%
Cc1ccsc1/C=N/NC(=O)c1c[nH]c2ccccc12	8.9%	44.7%	9.0%	151.8	10.7%
CCOc1cc(CNC(C)(C)CO)cc(Br)c1OCc1ccc(Cl)cc1Cl	18.3µM*	?	2.82µM*	4.0	?
c1ccc(-c2noc(CN3CCN(c4cnccn4)CC3)n2)cc1	6.4%[46.1 µM]	-3.2%	-7.0%	0.9	2.4%
COc1cc(/C=C/c2ccc3cccc(OC)c3n2)c(OC(C)=O)c([N+](=O)[O-])c1	?	?	8.91µM*	-83.8*	?
Cc1ccc(S(=O)(=O)N2CCCC2CNC(=O)C(=O)Nc2ccc(F)cc2)cc1 (stereo not drawn)	-28.5%	9.3%	?	0.6	5.01µM*
SMILES	MARV entry inh	FMDV inh	HCV inh	HCMV inh	Lassa entry inh
Cc1ccc(NC(=O)CN2C(=O)NC3(CCCCCCC3)C2=O)cc1C	4.0%	-8.2%	-6.0%	59.2	-6.6%
NC(Cc1ccc(C(F)(F)F)cc1)c1csc(Nc2nncc3ccccc23)n1 (stereo not drawn)	·	-23.9%	·	-103.8*	·
CC(=O)N1c2ccc(Cl)cc2C2OCCC2C1c1ccco1 (stereo not drawn)	-27.0%	-25.6%	10.5%	-66.1*	5.4%
S=C(c1c[nH]c2ccc(Br)cc12)N1CCOCC1	·	0.0%	-1.1%	-71.8*	·
Clc1ccccc1CSc1nc(NCCc2ccccc2)c2ccccc2n1	·	?	·	64.0	-2.8%[46.1 µM]
O=C(N/N=C/c1cc(Br)ccc1O)c1cccc(N2CCCC2=O)c1	23.1µM*	-21.9%	?	-11.8	?
COc1ccccc1NC(=O)CSc1ccc(-c2ccccn2)nn1	?	3.4%	?	-100.6*!	?
Cc1ccc(CCC(=O)Nc2ncc(Cc3cccc(Cl)c3Cl)s2)o1	?	-20.8%	?	-63.9*	?
COc1ccc(Nc2cc3c(cn2)cc(-c2cccnc2)n3C)cn1	·	·	·	-17.7	·
COc1ccnc(N2CCN(c3ccc(Cl)cc3)CC2)c1C#N	-2.2%	?	31.6µM*	-67.8*	-27.1%
CC(C)c1c(O)ccc2c1CCC1C(C)(C)CCC[C@@]21C (stereo partly drawn)	·	-10.8%	·	·	·
COc1ccc(NC(=O)CCN2C(=O)NC3(CCCC3)C2=O)cc1Cl	·	-13.6%	0.1%	5.2	·
CCc1nc(SCC(=O)c2ccc3c(c2)OCCO3)c2ccccc2n1	17.5%	?	8.91µM*	?	?
CC(/C=N/NC(=O)c1cc(-c2ccncc2)nc2ccccc12)=C\c1ccco1	2.91µM*	-26.2%	·	·	-49.2%[14.3 µM]
COCCSc1nnc(NC(=O)CCS(=O)(=O)c2ccccc2)s1	11.2µM*	-1.4%	?	2.5	-11.3%
CCOc1ccc2nc(NC(=O)Nc3ccccc3)sc2c1	?	0.7%	?	63.8	?
O=C(c1ccc(Cn2cnnn2)cc1)N1CCOc2ccc(C(O)C3CCCCC3)cc2C1 (stereo not drawn)	·	-24.7%	·	·	·
Cc1ccccc1NC(=O)c1cccc(S(=O)(=O)Nc2cccc(C(=O)O)c2)c1	-6.0%	-12.2%	10.1%	64.5	10.1%
CCOC(=O)c1c(NC(=O)COC)sc(C)c1C	7.0%	-10.2%	?	-11.4	-12.6%
Cc1ccc(NC(=O)Cn2nnc(-c3nc(-c4ccc(Cl)cc4)no3)c2N)cc1C	·	-4.1%	·	2.1	26.3%[46.1 µM]
CC(C)Cc1nc(Cl)c(C#N)c2c1CCCC2	·	-31.7%	-10.8%	-75.5*	·
CC(=O)Nc1nc(-c2ccc([N+](=O)[O-])cc2)cs1	2.4%	7.3%	9.9%	-84.8*	11.1%
COc1cccc(-c2ccnc(-n3ncc(C(=O)NCC4(N5CCCCC5)CCCC4)c3C)n2)c1	·	-5.9%	·	·	·
CCOC(=O)C(C)Sc1nnc2cc(C)c3ccccc3n12 (stereo not drawn)	12.7%[46.1 µM]	-8.5%	·	2.5	0.0%[46.1 µM]
Cc1ccc(OCC(=O)NC2=NCCS2)cc1	?	47.8%	12.5%	71.6	?
